Screening data as filed in PubChem BioAssay.
In the library only some 19% were active in any assay of this set; here they are far more common.
HT1080-NT tox: kills 2HG-producing HT-1080-NT fibrosarcoma cells. HT-1080-NT fibrosarcoma viability, CellTiter-Glo ATP luminescence, 48 h. actives 1.6% (n = 360,000). Potency, µM (top dose mostly 46.1 µM), for the others: at the top dose activity, negative = less viability, most hits filed as cytotoxic;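 also: NT is the 2HG producing partner of a matched IDH1 knockdown line; potency is read from the fitted curve at half-maximal effect; 0% = DMSO-treated cells and -100% = media-only wells without cells; nearly all actives have a fitted effect of over 55% in size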
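Luminescent CellTiter-Glo readout after 48 hours of compound exposure at 37 degrees C defined viability of HT-1080-NT cells. Activity was normalized to DMSO wells and cell-free media wells; concentration-response curves were fitted and assigned curve classes.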
IL-1B inflam inh: inflammasome signaling inhibition, IL-1 beta readout; AID 743279; THP-1 LPS/ATP IL-1B secretion, AlphaLISA, 16 h; active compounds read low; activity change, % at 57.5 µM; actives 4.7% (n = 360,000); in the data active = activity change below about -50%; inconclusive = mostly about -30% to -49%
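THP-1 cells pretreated 1 hr with compounds (up to 57.5 uM final), then stimulated with LPS (250 ng/mL final) plus ATP (1.25 mM final); secreted IL-1B measured by AlphaLISA after 16 hr, decreased signal indicating inhibition.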
TDP1 cell noCPT: qHTS for Inhibitors of human tyrosyl-DNA phosphodiesterase 1 (TDP1): qHTS in cells in absence of CPT. DT40 Tdp1-/- hTDP1 cells, no CPT, ATP luminescence, 48 h. Potency, µM (highest dose often 46.2 µM), inactives show at the top dose activity change, negative = growth inhibition, usual class: inhibitors. AID 686978, 2013. actives 15% (n = 420,000); also: potency is read from the fitted curve at half-maximal effect; nearly all actives have a fitted effect of over 55% in size
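Readout: luminescence from CellTiter-Glo after 30 min in the dark at RT. Cells: DT40 Tdp1-/- with stable hTDP1, 400/well. Exposure: compounds alone, ≥48 hr, 37 °C.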
HT1080 IDH1KD tx: kills HT-1080 cells with IDH1 knockdown; actives 2% (n = 360,000); AID 686971; HT-1080 IDH1 knockdown viability, ATP luminescence, 48 h; Potency, µM (top dose mostly 46.1 µM), for inactives: at the top dose activity, negative = toxicity, most hits filed as cytotoxic;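 also: potency is read from the fitted curve at half-maximal effect; 0% = DMSO wells and -100% = cell-free medium wells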
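% activity derives from luminescence (CellTiter-Glo), normalised to DMSO and no-cell wells. HT-1080-IDH1KD cells, 750/well, had 48 h compound exposure at 37 °C.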
TDP1 cell CPT: DT40-hTDP1 cell growth loss with CPT. AID 686979. Potency, µM (titrated, usually from 46.2 µM), inactives show top-dose activity change, negative = growth inhibition, usual class: inhibitors. chicken DT40 Tdp1-/-;hTDP1 cells + 20 nM CPT, ATP luminescence, 48 h. actives 12% (n = 420,000); also: potency is read from the fitted curve at half-maximal effect; nearly all actives have a fitted effect of over 55% in size
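Cell growth measured by CellTiter-Glo luminescence after a minimum 48 h, 37 C compound exposure with 20 nM CPT in Tdp1-knockout DT40 cells stably expressing hTDP1, seeded 400/well; qHTS titration format.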
Numbers without * were called inactive; i = inactive; u = inconclusive; x = no result shown; ! = not confirmed by another sample; [ ] = another dose, or the depositor's remark. Unless noted, calls follow the shape of the dose curve; as a rule, active = well fitted curve in the direction sought with a large enough effect; inconclusive = small, poorly fitted or top-dose-only effect, or another doubt; inactive = no such curve, though single readings can be large; an effect the other way counts as inactive or inconclusive. Unless noted, % is scaled to controls: 0 for no effect and ±100 for the full control effect.

SMILES	HT1080-NT tox	IL-1B inflam inh	TDP1 cell noCPT	HT1080 IDH1KD tx	TDP1 cell CPT
CCCCN(CCCC)CC(O)c1cc(Cl)cc2c1-c1ccc(Cl)cc1/C2=C/c1ccc(Cl)cc1 (stereo not given)	x	x	-18%	x	3%
CCc1cc(=O)n2c([nH]c3ccccc32)c1C#N	-12%	18	u	-2%	u
CN(C1CCCCC1)S(=O)(=O)c1ccc(Cl)c(C(=O)O)c1	17%	1	-15%	24%	-22%
COc1cccc(NC(=O)/C=C/c2ccco2)c1	-14%	u	u	-16%	-23%
CSc1ccc(CN2CCC2(C)C(=O)NC2CCN(Cc3ccccc3)CC2)cc1 (stereo not given)	-9%	-10	18µM*	-7%	26µM*
CCCCN(C(=O)c1ccccc1Cl)C(CC(C)C)c1nc2ccccc2[nH]1 (stereo not given)	u	9	u	u	21µM*
CSCC[C@H]1COC[C@@H](Cc2ccccc2)N1c1ccccc1	15%	33	-27%	5%	-29%
O=C(CN1CCN(C(=O)c2ccc(-c3nc4ccccc4s3)o2)CC1)Nc1ccc(F)cc1	4%[9.24 µM]	-12	26µM*	-21%	u
CN(CC(=O)Nc1ccccc1C(F)(F)F)C(=O)CCc1nc2sc3c(c2c(=O)[nH]1)CCCC3	-1%	17	u	0%	u
Cc1cc(OCC(=O)N2CCC(C(N)=O)CC2)c2c(C)cc(=O)oc2c1	3%	-7	6%	3%	11%
CCN(CC)S(=O)(=O)c1ccc(NC(=O)c2nn(C)c3c2CSc2ccccc2-3)cc1	x	x	18µM*	x	u
COc1cc(OC)cc(-c2oc3cccnc3c2C#CCCO)c1	-2%	-64*	u	-2%	u
Cc1[nH]n(-c2ccccc2)c(=O)c1/C=N/N1CCOCC1	-7%	13	-1%	-17%	-14%
COc1ccc(CCNC(=O)Nc2nc(CN)cs2)cc1OC	0%	1	-22%	3%	u
COc1ccc(/C=N/NC(=S)Nc2ccccc2)cc1COc1ccc(F)cc1F	-2%	25	-27%	-17%	9%
Cc1ccc2c(=O)cc(CSc3nnc(-c4ccccc4)n3C)[nH]c2c1C	x	x	-22%	x	-17%
COc1ccccc1CCNC(=O)c1ccc(-c2nc(CSc3ccc(C)cc3)c(C)o2)cc1	x	x	8.2µM*	x	16µM*
CCc1nc2ccc(C(=O)NCCCN3CCCC3=O)cn2c1N(C)C(=O)c1cccc(OC)c1	19%	-21	-6%	21%	2%
N=c1c(C(=O)NCC2CCCO2)cc2c(=O)n3ccccc3nc2n1Cc1ccccc1 (stereo not given)	-1%	-22	1%	-11%	-12%
COc1ccc(Cl)cc1NC(=O)Cn1c(=O)n(-c2ccc(C)cc2)c(=O)c2ccc(C(=O)NCc3ccccc3Cl)cc21	x	x	u	x	4.6µM*
COc1ccc(CN2C[C@@H](CO)O[C@@H](n3cnc4c(NC5CC5)ncnc43)C2)cc1	3%	-4	u	8%	u
Cc1cc(NC(=O)c2sccc2C)n(-c2nc3ccccc3[nH]2)n1	u	-82*	16µM*	-27%	u
COc1ccc(C(=O)Nc2ccccc2N2CCOCC2)cc1[N+](=O)[O-]	0%	-1	u	-2%	-15%
O=S(=O)(c1ccccc1)N1CCC[C@@]2(CCN(c3ccncc3)C2)C1	x	x	18µM*	x	u
COc1ccc2oc(-c3cccc(NC(=O)c4cc([N+](=O)[O-])ccc4N4CCOCC4)c3)nc2c1	x	x	u	x	13µM*
SMILES	HT1080-NT tox	IL-1B inflam inh	TDP1 cell noCPT	HT1080 IDH1KD tx	TDP1 cell CPT
COc1ccc(CNC(=O)Nc2ccc3c(c2)c(=O)n(C)n3Cc2cccc(C(F)(F)F)c2)cc1	-17%	10	23µM*	u	u
O=[N+]([O-])c1ccc(Cn2cc(-c3cccc(C(F)(F)F)c3)nn2)cc1	0%	-12	16µM*!	1%	u
O=C1C(=O)N(CCN2CCOCC2)C(c2ccccn2)/C1=C(/O)c1ccc(F)cc1 (stereo not given)	10%	21	23µM*	8%	u
Cc1ccc(Cl)cc1NC(=O)COCc1cc(-c2ccco2)on1	x	x	u	x	-21%
COc1ccc(-n2cnc3c(N)nc(N)nc32)cc1	3%	-4	-19%	8%	-8%
COc1ccc(Cl)cc1NS(=O)(=O)c1cccc(C(=O)NCC(c2ccco2)N(C)C)c1 (stereo not given)	-1%	i	-29%	-11%	u
Cc1ccc(Cn2cnc3ccccc32)cc1	-25%	-54*	21µM*	u	15µM*
CC(C)N(C)c1ncnc2c1ncn2[C@H]1CN(CCc2ccccc2)C[C@@H](CO)O1	u	-18	u	15%	u
OCCNCC12CC3CC(CC(C3)C1)C2	6%	10	-3%	25%	-5%
CCOc1cc(C(N)=O)cc(OCC)c1OCC	8%	4	-12%	9%	-4%
Cc1noc(C)c1C(=O)N1CCC2(CC1)CCN(c1ccncc1)CC2	x	x	u	x	-26%
CC(C)c1ccc(-c2c(C#N)c(N)nc(SCC(=O)N3CCCCCC3)c2C#N)cc1	-4%	19	-18%	-9%	-16%
O=c1[nH][nH]c2c1[C@H](CCc1cccc(Cl)c1)O[C@H](C1CCCC1)C2	u	-20	u	7.3µM*	u
COc1cc(C(=O)Nc2ccc(C)cc2)c2ccccc2n1	u	104	0.73µM*	0.52µM*	0.82µM*
CC(C)c1ccc(NC(=O)Nc2nc(C(N)c3ccccc3Cl)cs2)cc1 (stereo not given)	u	-77*	10µM*	u	13µM*
CC1(C)CC2(CC(c3ccccc3)c3ccc(O)cc3O2)NC(=S)N1 (stereo not given)	-17%	33	9.2µM*	-21%	u
Cc1ccc(-c2cnc(-c3ccccc3C(=O)O)o2)cc1	8%	-6	-7%	14%	15%
Cc1ccccc1NC(=O)CN1C(=O)NC2(CCCCCCC2)C1=O	-8%	4	-25%	-4%	-26%
Cc1nn(C)c(C)c1CNC(=O)c1cc2n(n1)C(C(F)(F)F)CC(c1cccs1)N2 (stereo not given)	1%	7	5.8µM*	0%	10µM*
COc1ccccc1N1CCN(C(=O)[C@@H]2CCCN2C2=NS(=O)(=O)c3ccccc32)CC1	1%	9	-1%	8%	-19%
Cc1cccc(N2CC(c3nc4ccccc4n3CCC3CCCCC3)CC2=O)c1 (stereo not given)	x	x	18µM*	x	u
COc1ccc(-c2oc3ncn4nc(-c5ccccc5Br)nc4c3c2-c2ccc(OC)cc2)cc1	x	x	u	x	5%
CC1Cc2ccccc2N1C(=O)CSC1=NCCS1 (stereo not given)	10%	-20	u	-5%	10µM*
